# Calls of active or inactive are those of the source. Unless noted, no rule for the calls is given here.
# Tests used:
# [1] = A549 cell viability effects, profiling panel, calcein-AM fluorescence, 48 h, basal (AID 1162); details: higher = more signal; also: test concentration not given here
# [2] = adipocyte viability effects, profiling panel, cell-based, 3T3-L1 adipocytes, calcein-AM fluorescence, 48 h, basal (AID 1163); details: 3T3-L1 adipocytes viability, higher = more signal; also: test concentration not given here
# [3] = HepG2 cell viability effects, profiling panel, calcein-AM fluorescence, 48 h, basal (AID 1164); details: higher = more signal; also: test concentration not given here
# [4] = MM1S cell viability effects, profiling panel, calcein-AM fluorescence, 48 h, basal (AID 1165); details: higher = more signal;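 also: viability of MM1S multiple myeloma cells under basal unstimulated conditions; test concentration not given here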
# [5] = basal RPMI8226 viability, no added stimulus, profiling panel, cell-based, calcein-AM fluorescence, 48 h, PK04 Diversity Set (AID 1166); details: RPMI8226 myeloma viability, higher = more signal;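 also: cells grown under basal conditions without added stimulus; test concentration not given here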
# [6] = basal HepG2 mitochondrial membrane potential changes, profiling panel, cell-based, JC-1 fluorescence, 24 h, 100 nL compound (AID 1167); details: higher = more signal; also: test concentration not given here
# [7] = basal 3T3-L1 adipocyte mitochondrial potential changes, profiling panel, cell-based, JC-1 fluorescence, 3T3-L1 adipocytes, 24 h, 100 nL compound (AID 1168); details: JC-1 mitochondrial fluorescence, higher = more signal, called active from +8 up or from −8 down; also: test concentration not given here
# [8] = basal RPMI8226 mitochondrial membrane potential changes, profiling panel, cell-based, JC-1 fluorescence, 24 h, 100 nL compound (AID 1169); details: RPMI8226 myeloma, JC-1 mitochondrial potential fluorescence, higher = more signal; also: test concentration not given here
# [9] = basal MM1S mitochondrial membrane potential changes, profiling panel, cell-based, JC-1 fluorescence, 24 h, 100 nL compound (AID 1170); details: higher = more signal; also: test concentration not given here
# [10] = A549 lung cancer cell viability effects, profiling panel, resazurin fluorescence, 24 h, PK04 Diversity Set (AID 1171); details: higher = more signal, called active from +8 up or from −8 down; also: test concentration not given here
# [11] = HepG2 liver cancer cell viability effects, profiling panel, resazurin fluorescence, 24 h, PK04 Diversity Set (AID 1172); details: higher = more signal; also: test concentration not given here
# [12] = basal S. cerevisiae growth modulation, no modifier, primary screen, OD600, strain BY4716, 24 h, basal condition (AID 1173); details: OD600, 24 h, higher = more signal, called active from +8 up or from −8 down
# [13] = MM1S myeloma cell viability, profiling panel, resazurin fluorescence, basal, 24 h, PK04 Diversity Set (AID 1174); details: higher = more signal, called active from +8 up or from −8 down;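 also: MM1S multiple myeloma cell line; test concentration not given here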
# [14] = molecular target: Dihydroorotate dehydrogenase (quinone), mitochondrial (Plasmodium falciparum (isolate 3D7)) (UniProt Q08210); assay: PfDHODH enzyme inhibitors, primary screen, biochemical, C-terminal His tag, absorbance 600 nm (AID 1175); details: DCIP absorbance 600 nm, higher = more signal, called active from +8 up or from −8 down;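 also: recombinant parasite enzyme with a five histidine tag at its C terminus; test concentration not given here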
# [15] = P. aeruginosa biofilm formation inhibitors, primary screen, strain PAO1, LB-PBS medium, absorbance 600 nm (AID 1176); also: test concentration not given here; details: P. aeruginosa PAO1 growth/biofilm, A600, 12 h; higher = more signal
# [16] = S. cerevisiae RM11-1a growth modifiers, primary screen, strain RM11-1a, OD600, basal, 24 h (AID 1177); details: OD600, 24 h, higher = more signal, called active from +8 up or from −8 down;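 also: cultures grown under basal conditions with no added stressor; test concentration not given here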
# [17] = E. coli acrAB mutant growth effects, primary screen, E. coli filamentation inducers, strain DRC39, OD650, 24 h (AID 1178); details: higher = more signal, called active from +8 up or from −8 down;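 also: growth measured as culture turbidity by optical density at 650 nm; test concentration not given here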
# [18] = E. coli acrAB mutant growth effects, primary screen, E. coli filamentation inducers, strain DRC39, OD650, 48 h (AID 1179);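 also: screen aims at cell division blockers that make cells filament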; details: E. coli DRC39 delta-acrAB growth, higher = more signal, called active from +8 up or from −8 down
# [19] = RPMI8226 myeloma cell viability, profiling panel, resazurin fluorescence, basal, 24 h, PK04 Diversity Set (AID 1180); details: higher = more signal;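 also: RPMI8826 multiple myeloma cell line at 5000 cells per well; test concentration not given here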
# [20] = molecular target: E3 ubiquitin-protein ligase XIAP (Homo sapiens) (UniProt P98170); assay: XIAP binders, primary screen, biophysical, small-molecule microarray, fluorescence 635 nm (AID 1181); details: small-molecule microarray binding, higher = more signal;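 also: score merges 667 nm emission and signal to noise over triplicate slides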
# Sequence of E3 ubiquitin-protein ligase XIAP (Homo sapiens) (P98170 whole entry, looked up): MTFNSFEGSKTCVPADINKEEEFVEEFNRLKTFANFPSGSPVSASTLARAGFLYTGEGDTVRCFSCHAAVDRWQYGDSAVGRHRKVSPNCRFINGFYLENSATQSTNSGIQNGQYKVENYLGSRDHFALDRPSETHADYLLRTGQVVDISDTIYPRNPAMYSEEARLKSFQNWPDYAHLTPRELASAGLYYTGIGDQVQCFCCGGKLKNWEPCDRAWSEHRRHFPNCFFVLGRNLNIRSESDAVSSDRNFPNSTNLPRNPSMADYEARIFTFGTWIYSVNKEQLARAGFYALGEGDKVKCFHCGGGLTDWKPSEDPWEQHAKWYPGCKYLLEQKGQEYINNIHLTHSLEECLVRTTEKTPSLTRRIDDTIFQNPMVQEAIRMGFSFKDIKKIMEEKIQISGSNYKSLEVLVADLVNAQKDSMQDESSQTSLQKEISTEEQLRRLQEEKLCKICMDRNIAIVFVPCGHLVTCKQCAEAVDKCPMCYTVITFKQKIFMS
# Sequence of Dihydroorotate dehydrogenase (quinone), mitochondrial (Plasmodium falciparum (isolate 3D7)) (Q08210 whole entry, looked up): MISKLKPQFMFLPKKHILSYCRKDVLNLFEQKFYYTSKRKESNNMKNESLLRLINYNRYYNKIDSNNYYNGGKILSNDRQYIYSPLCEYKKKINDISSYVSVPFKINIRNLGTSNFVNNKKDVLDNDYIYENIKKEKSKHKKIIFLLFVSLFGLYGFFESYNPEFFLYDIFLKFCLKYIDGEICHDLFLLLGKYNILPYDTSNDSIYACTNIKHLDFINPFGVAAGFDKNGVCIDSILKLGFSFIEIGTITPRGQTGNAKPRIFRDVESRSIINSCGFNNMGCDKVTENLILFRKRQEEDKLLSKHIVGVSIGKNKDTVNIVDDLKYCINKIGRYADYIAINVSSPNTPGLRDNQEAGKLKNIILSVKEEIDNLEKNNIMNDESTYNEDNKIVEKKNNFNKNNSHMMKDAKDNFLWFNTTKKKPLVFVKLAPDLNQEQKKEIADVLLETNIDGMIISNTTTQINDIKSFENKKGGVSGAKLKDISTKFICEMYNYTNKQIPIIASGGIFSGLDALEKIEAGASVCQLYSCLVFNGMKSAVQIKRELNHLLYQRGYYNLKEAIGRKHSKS
SMILES,z-score [1],z-score [2],z-score [3],z-score [4],z-score [5],z-score [6],z-score [7],z-score [8],z-score [9],z-score [10],z-score [11],z-score [12],z-score [13],composite z-score [14],z-score [15],z-score [16],z-score [17],z-score [18],z-score [19],composite z-score [20]
C=C(CCCC)/C(=C/C[C@H](OC(=O)c1ccncc1)c1ccc(OCCO)cc1)c1cc(C(=O)OC)ccc1OC,-0.154,1.55,-0.754,-1.47,-2.56,1.22,0.0667 (inactive),-0.281,-0.93,0.54 (inactive),-0.113,0.409 (inactive),-0.266 (inactive),-4.01 (inactive),-0.693 (inactive),0.395 (inactive),-0.981 (inactive),-0.581 (inactive),-0.691,0.22
O=C1OCCC=C[C@H]2OC34C=CCN(CCN5CCOCC5)C(=O)[C@H]3N(CCCCCO)C(=O)[C@@H]4C12 (stereo not given in full),0.478,0.0858,1.02,-0.0119,0.218,0.575,0.172 (inactive),-0.152,-0.355,0.203 (inactive),-0.123,-0.987 (inactive),0.673 (inactive),0.233 (inactive),-0.484 (inactive),-0.112 (inactive),0.298 (inactive),0.732 (inactive),0.571,-0.0144
CC(C)C(=C=CC[C@H](O)c1ccc(CO)o1)CCO,-0.0934,-0.33,-0.0026,-1.25,-0.2,-0.427,-0.0538 (inactive),-0.533,0.019,-0.507 (inactive),-0.0202,-1.56 (inactive),-0.159 (inactive),-2.12 (inactive),0.0356 (inactive),-0.132 (inactive),-0.706 (inactive),-0.741 (inactive),0.152,0.102
COCCOC(=O)N1C(=O)[C@@]2(c3ccccc31)[C@H](C(=O)N1CCc3cc(OC)c(OC)cc3C1)[C@H]1C(=O)O[C@H](c3ccccc3)[C@H](c3ccccc3)N1[C@@H]2c1ccc(O)cc1,2.4,1.1,1.76,0.275,0.0454,0.218,0.743 (inactive),-0.69,0.0766,-0.223 (inactive),0.349,0.296 (inactive),0.173 (inactive),-0.974 (inactive),2.16 (inactive),1.13 (inactive),-0.157 (inactive),0.549 (inactive),-0.111,0.116
CO[C@H]1O[C@H](CO)[C@@H](OC(=O)Nc2cccc(F)c2)[C@H](OC(=O)Nc2ccccc2)[C@H]1OC(=O)Nc1ccccc1,-2.2,1.33,-2.94,-1.53,-4.26,-0.389,0.518 (inactive),-1.33,-0.561,-3.72 (inactive),-2.71,0.311 (inactive),-4.75 (inactive),-0.599 (inactive),-0.261 (inactive),1.77 (inactive),1.11 (inactive),0.194 (inactive),-4.5,0.072
CCC(CC)C(O)C1C=CC2C(=O)N(c3ccccc3)C(=O)C2N1Nc1ccccc1 (stereo not given),0.857,-1.31,1.72,-0.127,-0.092,-1.48,-2.32 (inactive),0.0116,-0.403,0.328 (inactive),1.48,-1.61 (inactive),0.33 (inactive),0.246 (inactive),2.07 (inactive),-0.166 (inactive),0.55 (inactive),0.503 (inactive),0.0861,0.212
CC=CC(O)C1C=CC2C(=O)N(C)C(=O)C2N1N(c1ccccc1)c1ccccc1 (stereo not given),-0.716,-1.7,-0.967,0.13,0.0318,-0.0443,-0.149 (inactive),-0.372,-0.106,-0.522 (inactive),0.0376,0.554 (inactive),-0.505 (inactive),1.13 (inactive),-0.531 (inactive),0.823 (inactive),-1.15 (inactive),-0.321 (inactive),-0.905,0.0116
OB1C=CCC(CCc2ccccc2)O1 (stereo not given),0.345,0.638,0.36,0.293,0.364,1.39,0.244 (inactive),-0.855,0.954,-1.01 (inactive),-0.246,-3.2 (inactive),0.506 (inactive),-0.685 (inactive),1.45 (inactive),-2.36 (inactive),2.73 (inactive),0.96 (inactive),0.23,-0.275
O=C(O)[C@@]1(CCS(=O)(=O)c2ccccc2)N=C(c2ccc(OCCCO)cc2)O[C@H]1c1ccccc1,-0.932,0.784,-0.258,-0.839,-1.04,0.591,-0.249 (inactive),-0.178,-0.51,0.761 (inactive),0.489,-1.11 (inactive),0.409 (inactive),-0.0555 (inactive),-1.27 (inactive),-0.357 (inactive),0.28 (inactive),-0.275 (inactive),1.26,0.0952
